Reference: PubChem BioAssay (NCI)
This is part of a sample that, as a whole, favours compounds with a hit. Of some 83,000 tested, about 20% had one in any assay.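 Single-concentration screen, 48 h exposure, 96-well plates. Endpoint: percent growth. Below 10 = active.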 Active and inactive are the calls of the source.

Tests used:
Assay in all cases: NCI-60 one-dose screen, 48 h (100 = growth as untreated, 0 = no growth, -100 = all killed)
HCT-15 colon = conditions: 10 µM unless noted
HT29 colon = conditions: 10 µM unless noted
SNB-75 CNS = conditions: 10 µM unless noted
SNB-19 CNS = conditions: 10 µM unless noted
U251 CNS = conditions: 10 µM unless noted
PC-3 prostate = conditions: 10 µM unless noted
SK-MEL-5 melanoma = conditions: 10 µM unless noted
UACC-62 melanoma = conditions: 10 µM unless noted
LOX IMVI melanoma = conditions: 10 µM
SK-MEL-28 melanoma = conditions: 10 µM unless noted
SK-MEL-2 melanoma = conditions: 10 µM unless noted
EKVX NSCLC = conditions: 10 µM unless noted
SN12C renal = conditions: 10 µM unless noted
UO-31 renal = conditions: 10 µM unless noted
TK-10 renal = conditions: 10 µM unless noted
ACHN renal = conditions: 10 µM unless noted
A498 renal = conditions: 10 µM unless noted
CCRF-CEM leukemia = conditions: 10 µM unless noted
MOLT-4 leukemia = conditions: 10 µM unless noted
CAKI-1 renal = conditions: 10 µM unless noted

Measured: growth

CSCCC(NC(=O)C(Cl)Cl)C(=O)O (stereo not drawn)
inactive: HCT-15 colon 102% | HT29 colon 100% | SNB-75 CNS 85.6% | SNB-19 CNS 107% | U251 CNS 90.9% | PC-3 prostate 89% | SK-MEL-5 melanoma 99.8% | UACC-62 melanoma 95.8% | LOX IMVI melanoma 98.4% | SK-MEL-28 melanoma 97% | SK-MEL-2 melanoma 102% | EKVX NSCLC 90.2% | SN12C renal 97.5% | UO-31 renal 96.3% | TK-10 renal 94.1% | ACHN renal 101% | A498 renal 108% | CCRF-CEM leukemia 97.7% | MOLT-4 leukemia 90.5%

CC(=O)Nc1ccc(O)c(C)c1
inactive: HCT-15 colon 118% | HT29 colon 98.4% | SNB-75 CNS 95.4% | SNB-19 CNS 104% | U251 CNS 92.5% | PC-3 prostate 87% | SK-MEL-5 melanoma 100% | UACC-62 melanoma 104% | LOX IMVI melanoma 95.4% | SK-MEL-28 melanoma 103% | SK-MEL-2 melanoma 104% | EKVX NSCLC 112% | SN12C renal 102% | UO-31 renal 95.1% | TK-10 renal 93.2% | ACHN renal 99.4% | CAKI-1 renal 97.5% | CCRF-CEM leukemia 95.4% | MOLT-4 leukemia 85.2%

CCOC(=O)c1c[nH][nH]c1=O
inactive: HCT-15 colon 103% | HT29 colon 105% | SNB-75 CNS 118% | SNB-19 CNS 99.1% | U251 CNS 103% | PC-3 prostate 108% | SK-MEL-5 melanoma 105% | UACC-62 melanoma 96.2% | LOX IMVI melanoma 97.8% | SK-MEL-28 melanoma 127% | SK-MEL-2 melanoma 94.1% | EKVX NSCLC 116% | SN12C renal 104% | UO-31 renal 93.7% | TK-10 renal 111% | ACHN renal 106% | A498 renal 98.5% | CCRF-CEM leukemia 107% | MOLT-4 leukemia 106%

COc1ccc2c(c1)Nc1ccccc1S2
inactive: HCT-15 colon 104% | HT29 colon 104% | SNB-75 CNS 108% | SNB-19 CNS 110% | U251 CNS 97.2% | PC-3 prostate 97.9% | SK-MEL-5 melanoma 101% | UACC-62 melanoma 96.2% | LOX IMVI melanoma 113% | SK-MEL-28 melanoma 114% | SK-MEL-2 melanoma 112% | EKVX NSCLC 105% | SN12C renal 107% | UO-31 renal 93% | TK-10 renal 107% | ACHN renal 114% | CCRF-CEM leukemia 104% | MOLT-4 leukemia 106%

O=C1CSc2ccccc2N1
inactive: HCT-15 colon 118% | HT29 colon 100% | SNB-75 CNS 76.2% | SNB-19 CNS 96.3% | U251 CNS 96.7% | PC-3 prostate 93.1% | SK-MEL-5 melanoma 109% | UACC-62 melanoma 106% | LOX IMVI melanoma 88% | SK-MEL-28 melanoma 105% | SK-MEL-2 melanoma 103% | EKVX NSCLC 97% | SN12C renal 100% | UO-31 renal 69.2% | TK-10 renal 105% | ACHN renal 110% | A498 renal 97.2% | CCRF-CEM leukemia 96.6% | MOLT-4 leukemia 114%

CC(=O)OCC1CCC(COC(C)=O)CC1 (stereo not drawn)
inactive: HCT-15 colon 95% | HT29 colon 68.6% | SNB-75 CNS 87.4% | SNB-19 CNS 109% | U251 CNS 105% | PC-3 prostate 111% | SK-MEL-5 melanoma 103% | UACC-62 melanoma 97.7% | LOX IMVI melanoma 94% | SK-MEL-28 melanoma 102% | SK-MEL-2 melanoma 89.8% | EKVX NSCLC 94.3% | SN12C renal 110% | UO-31 renal 91.9% | TK-10 renal 89.1% | A498 renal 109% | CCRF-CEM leukemia 115% | MOLT-4 leukemia 93.1%

Nc1nc(N)nc(N2CCCCC2)n1
inactive: HCT-15 colon 107% | HT29 colon 98.2% | SNB-75 CNS 118% | SNB-19 CNS 115% | U251 CNS 101% | PC-3 prostate 99.5% | SK-MEL-5 melanoma 100% | UACC-62 melanoma 104% | LOX IMVI melanoma 104% | SK-MEL-28 melanoma 114% | SK-MEL-2 melanoma 100% | EKVX NSCLC 107% | SN12C renal 102% | TK-10 renal 91.6% | ACHN renal 110% | CAKI-1 renal 104% | A498 renal 89.6% | MOLT-4 leukemia 107%

c1ccc2[nH]c(Cc3nc4ccccc4[nH]3)nc2c1
inactive: HCT-15 colon 107% | HT29 colon 112% | SNB-75 CNS 94.9% | SNB-19 CNS 130% | U251 CNS 106% | PC-3 prostate 93.7% | SK-MEL-5 melanoma 104% | UACC-62 melanoma 105% | LOX IMVI melanoma 109% | SK-MEL-28 melanoma 94.3% | SK-MEL-2 melanoma 121% | EKVX NSCLC 104% | SN12C renal 107% | UO-31 renal 95.3% | TK-10 renal 122% | ACHN renal 96.2% | A498 renal 98.5% | CCRF-CEM leukemia 27.9% | MOLT-4 leukemia 110%

Cc1ccc([N+](=O)[O-])c(C)n1
inactive: HCT-15 colon 97.9% | HT29 colon 108% | SNB-75 CNS 77.8% | SNB-19 CNS 105% | U251 CNS 102% | PC-3 prostate 89.7% | SK-MEL-5 melanoma 114% | UACC-62 melanoma 107% | LOX IMVI melanoma 103% | SK-MEL-28 melanoma 99.6% | SK-MEL-2 melanoma 120% | EKVX NSCLC 97.2% | SN12C renal 106% | UO-31 renal 74.1% | TK-10 renal 117% | ACHN renal 91.5% | A498 renal 79.8% | CCRF-CEM leukemia 96.4% | MOLT-4 leukemia 115%

CCC(=O)C1C(=O)c2ccccc2C1=O
inactive: HCT-15 colon 113% | HT29 colon 100% | SNB-75 CNS 83.1% | SNB-19 CNS 109% | U251 CNS 105% | PC-3 prostate 92.2% | SK-MEL-5 melanoma 110% | UACC-62 melanoma 104% | LOX IMVI melanoma 98.1% | SK-MEL-28 melanoma 120% | SK-MEL-2 melanoma 102% | EKVX NSCLC 82.6% | SN12C renal 109% | UO-31 renal 68.8% | TK-10 renal 114% | ACHN renal 115% | A498 renal 114% | CCRF-CEM leukemia 107% | MOLT-4 leukemia 136%

CC(=O)Nc1ccc(/C=C2\SC(=S)N(/C=C(\C(C)=O)C(N)=O)C2=O)cc1
inactive: HCT-15 colon 98.2% | HT29 colon 97.4% | SNB-75 CNS 82.4% | SNB-19 CNS 100% | U251 CNS 90.3% | PC-3 prostate 78.5% | SK-MEL-5 melanoma 88.7% | UACC-62 melanoma 87.6% | LOX IMVI melanoma 78.3% | SK-MEL-28 melanoma 93.4% | SK-MEL-2 melanoma 87.7% | EKVX NSCLC 94.2% | SN12C renal 95.5% | TK-10 renal 97.4% | ACHN renal 97.8% | CAKI-1 renal 98.3% | A498 renal 101% | CCRF-CEM leukemia 91.1%

NC(CCl)=NCC12CC3CC(CC(C3)C1)C2
inactive: SNB-75 CNS 13.2% | SNB-19 CNS 22.2% | UACC-62 melanoma 32.7% | SK-MEL-28 melanoma 55.3% | ACHN renal 11.8% | A498 renal 33% | MOLT-4 leukemia 27.4%
active: HCT-15 colon 9.53% | HT29 colon -13.6% | U251 CNS 6.8% | PC-3 prostate 7.42% | SK-MEL-5 melanoma 5.92% | LOX IMVI melanoma -33.6% | SK-MEL-2 melanoma -44.6% | EKVX NSCLC -7.97% | SN12C renal 9.41% | UO-31 renal -98.5% | TK-10 renal -2.27% | CCRF-CEM leukemia -15.8%

CC(=O)Nc1ccc(C(=O)c2ccc(S(=O)(=O)Nc3ccccc3)cc2)cc1
inactive: HCT-15 colon 104% | HT29 colon 96.7% | SNB-75 CNS 78.1% | SNB-19 CNS 80.3% | U251 CNS 91.9% | PC-3 prostate 87.2% | SK-MEL-5 melanoma 89.8% | UACC-62 melanoma 83.1% | LOX IMVI melanoma 91.6% | SK-MEL-28 melanoma 114% | SK-MEL-2 melanoma 80.6% | EKVX NSCLC 105% | SN12C renal 98.6% | UO-31 renal 85.7% | ACHN renal 104% | CAKI-1 renal 106% | A498 renal 79.2% | CCRF-CEM leukemia 82.8% | MOLT-4 leukemia 102%

O=C1NC(=O)C(c2ccccc2)O1 (stereo not drawn)
inactive: HCT-15 colon 107% | HT29 colon 105% | SNB-75 CNS 93.2% | SNB-19 CNS 109% | U251 CNS 101% | PC-3 prostate 102% | SK-MEL-5 melanoma 104% | UACC-62 melanoma 105% | LOX IMVI melanoma 97.4% | SK-MEL-28 melanoma 109% | SK-MEL-2 melanoma 90.1% | SN12C renal 103% | UO-31 renal 87.6% | TK-10 renal 101% | ACHN renal 99.2% | CAKI-1 renal 98% | A498 renal 102% | CCRF-CEM leukemia 101% | MOLT-4 leukemia 98.3%

CCOC(=O)CSCCC#N
inactive: HCT-15 colon 100% | HT29 colon 97.9% | SNB-75 CNS 97% | SNB-19 CNS 104% | U251 CNS 105% | PC-3 prostate 97.8% | SK-MEL-5 melanoma 111% | UACC-62 melanoma 99.3% | LOX IMVI melanoma 96.3% | SK-MEL-28 melanoma 96.6% | SK-MEL-2 melanoma 105% | SN12C renal 97.9% | UO-31 renal 98.8% | TK-10 renal 101% | ACHN renal 95.2% | CAKI-1 renal 96% | A498 renal 83.1% | CCRF-CEM leukemia 102% | MOLT-4 leukemia 91.5%

O=S(=O)(O)c1ccc(O)c(C2CCCCC2)c1
inactive: HCT-15 colon 96.6% | HT29 colon 98.6% | SNB-75 CNS 77.2% | SNB-19 CNS 104% | U251 CNS 96.6% | PC-3 prostate 98.5% | SK-MEL-5 melanoma 101% | UACC-62 melanoma 109% | LOX IMVI melanoma 105% | SK-MEL-28 melanoma 110% | SK-MEL-2 melanoma 102% | SN12C renal 105% | UO-31 renal 91% | TK-10 renal 95% | ACHN renal 105% | CAKI-1 renal 94.4% | A498 renal 66.3% | CCRF-CEM leukemia 110%

Cc1cc2c(C(C)C)c(O)c(O)c(C=Nc3ccccc3[N+](=O)[O-])c2c(O)c1-c1c(C)cc2c(C(C)C)c(O)c(O)c(C=Nc3ccccc3[N+](=O)[O-])c2c1O
inactive: HCT-15 colon 80.2% | HT29 colon 93% | SNB-75 CNS 78% | SNB-19 CNS 43.9% | U251 CNS 54.2% | PC-3 prostate 65.1% | SK-MEL-5 melanoma 96.2% | UACC-62 melanoma 96.5% | LOX IMVI melanoma 81.3% | SK-MEL-28 melanoma 98.3% | SK-MEL-2 melanoma 96.6% | SN12C renal 84.9% | UO-31 renal 84% | TK-10 renal 84.2% | ACHN renal 83.3% | CAKI-1 renal 88% | A498 renal 101% | CCRF-CEM leukemia 35% | MOLT-4 leukemia 26.2%
